Test results published in PubChem BioAssay.
“And” between values parts separate entries of the source, which are not always exact repeats. Equal entries are not always repeated. The source made the active and inactive calls.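 The calls were made as follows, unless noted: active = inhibition at or above 50% relative to wild type and mutant plate controls; inactive = inhibition below 50%.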

How the values were obtained:
[1] = inhibitors of TNFa-induced NFkB p65 translocation, primary screen, imaging, HUVEC, MLSMR starter and 10KST1 sets (AID 438;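 active = inhibition above 20% together with a positive visual image hit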;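 also: compound added about 3h40 before a 20 min TNFalpha stimulation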;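 as to inhibition: signal is the nuclear over cytoplasmic p65 intensity ratio per well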); settings: HUVEC TNFa-induced p65 nuclear translocation; cell count: measured here: nuclei count (cytotoxicity indicator), at 2.08 µM; inhibition: at 2 µM, stronger effect = higher value, 0% TNFa-plus-vehicle, 100% no-TNFa wells
[2] = reduction of polyQ htt aggregates in cells – imaging, exon1htt(103Q)mCFP cells, high-content imaging, primary screen (AID 483;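 active = visual image review flags a hit and inhibition of aggregation exceeds 20%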;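 also: compound exposure lasted 3 days before fixation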;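 as to nuclei count: percent of the per-plate median nuclei count of sample wells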); settings: exon1htt(103Q)mCFP cell line, aggregate imaging, at 2 µM; inhibition of aggregation: stronger effect = higher value; nuclei count: measured here: cell count, toxicity
[3] = endothelial E-selectin expression blockers – imaging, HUVEC, immunofluorescence, MLSMR starter and 10KST1 sets, primary screen (AID 487;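 active = visually confirmed hit in the image check and inhibition above 20%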;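 as to inhibition: signal is fraction of cell area covered by stained E-selectin grains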;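 as to nuclei count: 100% = median nuclei count of all wells on the same plate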); settings: HUVEC TNFalpha-induced E-selectin immunofluorescence imaging, at 2 µM; inhibition: stronger effect = higher value; nuclei count: measured here: cell number, toxicity
[4] = Primary imaging screen for DUSP6 inhibitors that restore phospho-Erk in transfected HeLa cells, chemical complementation (AID 609;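 active = compounds giving at least 50% inhibition in the cell-based MKP-3 phosphatase rescue imaging test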;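 as to inhibition: phospho-Erk level distribution per well compared with pooled transfected vehicle control wells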); settings: HeLa MKP-3 transfected, phospho-Erk imaging KS statistic, at 10 µM, cells stimulated with TPA for 15 min
[5] = target: Dual specificity protein phosphatase 6 (Homo sapiens) (UniProt Q16828); test: as above; settings: HeLa MKP-3 transfected, phospho-Erk imaging KS statistic; at 10 µM; stronger effect = higher value; cells stimulated with TPA for 15 min
Dual specificity protein phosphatase 6 (Homo sapiens), sequence (Q16828 whole entry, looked up): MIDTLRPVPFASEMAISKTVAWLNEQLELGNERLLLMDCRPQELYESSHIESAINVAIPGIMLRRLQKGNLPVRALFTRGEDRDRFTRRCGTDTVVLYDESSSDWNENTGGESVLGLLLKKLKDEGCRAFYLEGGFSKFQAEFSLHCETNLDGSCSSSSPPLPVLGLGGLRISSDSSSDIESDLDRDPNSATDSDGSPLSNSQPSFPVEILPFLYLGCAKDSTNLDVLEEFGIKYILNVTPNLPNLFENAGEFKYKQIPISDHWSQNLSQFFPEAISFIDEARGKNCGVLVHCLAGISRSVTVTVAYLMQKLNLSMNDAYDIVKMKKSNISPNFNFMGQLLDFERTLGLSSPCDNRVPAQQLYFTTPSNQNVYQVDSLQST

[6] = target: Voltage-gated potassium channel subunit beta-2 (Rattus norvegicus) (UniProt P62483); test: inhibitors of rat Kvbeta2 reductase activity – biochemical, NADPH fluorescence, primary screen (AID 622;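 active = fluorescence slope higher than the sample average by over 3 SD, cut at about -0.22 in these data, passing the limit was not always enough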;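 also: slope of raw intensity against log time taken from 70 to 1610 s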); settings: recombinant KvBeta, 4-cyanobenzaldehyde reduction, at 10 µM, stronger effect = higher value
Voltage-gated potassium channel subunit beta-2 (Rattus norvegicus), sequence (P62483 whole entry, looked up): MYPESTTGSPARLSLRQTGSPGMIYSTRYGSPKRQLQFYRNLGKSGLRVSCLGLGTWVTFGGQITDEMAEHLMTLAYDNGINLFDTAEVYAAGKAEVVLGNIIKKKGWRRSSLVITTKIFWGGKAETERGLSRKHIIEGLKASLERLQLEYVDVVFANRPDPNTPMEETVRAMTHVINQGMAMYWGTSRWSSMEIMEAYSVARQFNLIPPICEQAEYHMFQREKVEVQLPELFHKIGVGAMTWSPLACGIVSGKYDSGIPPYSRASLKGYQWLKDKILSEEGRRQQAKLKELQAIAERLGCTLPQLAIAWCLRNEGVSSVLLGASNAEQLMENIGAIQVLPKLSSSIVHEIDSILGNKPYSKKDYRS

[7] = target: Voltage-gated potassium channel subunit beta-2 (Rattus norvegicus) (UniProt P62483); test: enhancers of rat Kvbeta2 NADPH turnover – biochemical, NADPH fluorescence, primary screen (AID 623;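 active = NADPH fluorescence slope more negative than the mean of all samples by about 3 SD, 99.7% confidence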;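 also: fluorescence intensity change per second fitted from 20 to 320 s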); settings: Recombinant KvBeta, NADPH fluorescence decrease slope, 10 min; at 10 µM; stronger effect = lower value
[8] = target: Alpha-2C adrenergic receptor (Homo sapiens) (UniProt P18825); test: compounds altering alpha2C-coupled GIRK flux – cell-based, HEK293 alpha2C/GIRK1/2, thallium flux, primary screen (AID 624;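 active = fluorescence slope after compound addition differing from the mean of all screened samples at 99.7% confidence, in either direction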;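 also: slope of fluorescence ratio to pre-addition baseline per second over 15 to 24 s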); settings: thallium flux BTC fluorescence, at 10 µM, actives lie on both sides
Alpha-2C adrenergic receptor (Homo sapiens), sequence (P18825 whole entry, looked up): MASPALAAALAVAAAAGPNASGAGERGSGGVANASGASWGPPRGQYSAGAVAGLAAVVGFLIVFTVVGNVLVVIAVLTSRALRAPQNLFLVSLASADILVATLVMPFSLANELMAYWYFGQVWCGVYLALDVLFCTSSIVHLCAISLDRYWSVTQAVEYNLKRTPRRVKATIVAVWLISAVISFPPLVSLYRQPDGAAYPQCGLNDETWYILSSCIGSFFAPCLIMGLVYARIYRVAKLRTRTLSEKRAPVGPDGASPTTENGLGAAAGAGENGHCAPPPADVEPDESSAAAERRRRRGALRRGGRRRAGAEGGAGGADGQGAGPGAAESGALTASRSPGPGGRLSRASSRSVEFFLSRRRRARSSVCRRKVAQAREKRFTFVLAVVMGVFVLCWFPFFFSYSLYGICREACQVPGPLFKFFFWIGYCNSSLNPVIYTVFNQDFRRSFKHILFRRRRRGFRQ

[9] = inhibitors of larval lipid processing in zebrafish, primary screen, whole organism, PED6 fluorescence, gall bladder and intestine (AID 686;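 active = a full or partial loss of lipid-probe fluorescence in the fish gall bladder, intestine or both, judged by eye; inactive = no fluorescence loss, or compound toxic to the fish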;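 also: larvae 5 to 7 days old with five fish per well; signal comes from phospholipase A2 cleavage of quenched PED6 carried via bile; overnight exposure to compound and PED6 before scoring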); settings: Zebrafish larvae PED6 lipid processing, fluorescence scoring; screened at 20 µM (by protocol)
[10] = loss of swimming-algae plug formation – whole organism, Chlamydomonas reinhardtii, WT vs cilia-less mutant, absorbance, 96-well, primary screen (AID 463189); settings: Chlamydomonas reinhardtii gravitaxis, OD600 absorbance, 2 days; at 10 µM; stronger effect = higher value;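 also: 0% = wild type cc124 cells in DMSO and 100% = ciliumless bld1 mutant cells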
[11] = blockers of RIG-like receptor reporter activation – cell-based, Sendai virus stimulus, luciferase, 10K MLSCN set, TLR/RLR signaling modifier project, primary screen (AID 602276;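 active = inhibition at or above 50% at 10 µM; inactive = inhibition below 50%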;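 also: firefly luciferase from ISG56 promoter only with Renilla not read in this screen; 0% = Sendai virus plus DMSO and 100% = medium plus DMSO without virus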); settings: HEK293 RL24 IRF3 luciferase reporter, at 10 µM, stronger effect = higher value
[12] = TLR3 IRF3 reporter activation blockers – cell-based, poly I:C stimulus, luciferase, 10K MLSCN set, primary screen (AID 602277;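 active = inhibition of the reporter signal at or above 50%; inactive = inhibition below 50%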); settings: HEK293-TLR3 RL24 IRF3 luciferase reporter, at 10 µM, stronger effect = higher value
[13] = target: Muscarinic acetylcholine receptor M4 (Homo sapiens) (UniProt P08173); test: M4-linked GIRK flux change, two-sided – cell-based, HEK293 M4/GIRK, thallium flux, BTC-AM, M4 allosteric agonist project, primary screen (AID 625;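 active = fluorescence slope after compound addition differing from the mean of all tested samples at 99.7% confidence, mostly higher but some lower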;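 also: thallium influx through GIRK channels coupled to M4 in HEK293 cells with BTC-AM dye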); settings: at 10 µM, actives lie on both sides
Muscarinic acetylcholine receptor M4 (Homo sapiens), sequence (P08173 whole entry, looked up): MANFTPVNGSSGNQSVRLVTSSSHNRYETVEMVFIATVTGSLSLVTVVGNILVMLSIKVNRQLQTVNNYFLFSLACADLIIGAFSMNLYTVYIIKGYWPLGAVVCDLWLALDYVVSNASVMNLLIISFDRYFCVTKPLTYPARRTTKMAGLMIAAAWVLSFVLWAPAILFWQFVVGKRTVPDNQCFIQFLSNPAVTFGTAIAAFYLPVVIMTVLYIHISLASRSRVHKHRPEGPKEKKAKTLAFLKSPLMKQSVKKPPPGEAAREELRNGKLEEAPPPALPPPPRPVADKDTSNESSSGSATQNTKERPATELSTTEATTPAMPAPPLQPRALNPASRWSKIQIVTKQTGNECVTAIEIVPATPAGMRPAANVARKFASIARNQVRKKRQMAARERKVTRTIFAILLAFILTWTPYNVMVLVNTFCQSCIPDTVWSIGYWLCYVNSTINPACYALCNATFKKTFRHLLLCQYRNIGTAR

[14] = measured here: cell density z-score
[15] = measured here: nuclear c-Myc green intensity z-score
[16] = measured here: nuclear pErk red intensity z-score, stronger effect = higher value

Compound | cell count [1] | inhibition [1] | inhibition of aggregation [2] | nuclei count [2] | inhibition [3] | nuclei count [3] | z-score [4, 14] | z-score [4, 15] | z-score [4, 16] | inhibition [5] | fluorescence slope [6] | NADPH fluorescence slope [7] | slope [8] | outcome [9] | inhibition [10] | inhibition [11] | inhibition [12] | fluorescence slope [13]
Cc1cc(N2CCN(C3CCCC3)CC2)n2c(nc3ccccc32)c1C#N | 582 | -4.5% (inactive) | 36.4% (active) | 57.7% | 6.5% (inactive) | 110% | 1.58 | 0.862 | -0.0668 | 17.8% (inactive) | -0.33 (inactive) | -3.1e-05 (inactive) | 0.00579 (inactive) | inactive | -3.52% (inactive) | 24.6% (inactive) | 39% (inactive) | –
Nc1nc(N)c2nc(-c3ccccc3)c(N)nc2n1 | 640 | -0.8% (inactive) | -9.9% (inactive) | 107% | -64.7% (inactive) | 133% | -0.982 | -0.143 | 2.15 | -11.9% (inactive) | -0.0137 (active) | -1.2e-05 (inactive) | 0.00479 (inactive) | inactive | 4.85% (inactive) and -8.55% (inactive) | 12.2% (inactive) | 34.5% (inactive) | –
CCN(CCCCOC(=O)c1ccc(OC)c(OC)c1)C(C)Cc1ccc(OC)cc1 (stereo unspecified) | 635 | -4.8% (inactive) | -7.1% (inactive) | 96.1% | -106% (inactive) | 138% | 0.515 | -0.208 | -0.515 | 9.37% (inactive) | -0.488 (inactive) | -7.4e-05 (inactive) | 0.00442 (inactive) | inactive | 55.2% (active) | -44.7% (inactive) | 57.4% (active) | –
Cn1c(-n2c(-c3ccco3)nc3ccccc3c2=O)nc2ccccc21 | 589 | -10.5% (inactive) | 32% (inactive) | 109% | -8.3% (inactive) | 126% | 0.944 | 0.431 | -0.392 | 8.31% (inactive) | -0.351 (inactive) | -6.3e-06 (inactive) | 0.00557 (inactive) | inactive | 9.97% (inactive) | 20.8% (inactive) | 6.14% (inactive) | –
CC1(C)CC(=O)C=C(NCc2ccncc2)C1 | 623 | -5.3% (inactive) | -13.1% (inactive) | 100% | -98.8% (inactive) | 122% | 1.78 | -0.484 | -1.6 | 13.9% (inactive) | -0.497 (inactive) | -3.5e-05 (inactive) | 0.00534 (inactive) | inactive | -8.68% (inactive) | -0.503% (inactive) | 44.9% (inactive) | –
Cc1c(Cl)cccc1Nc1ccccc1C(=O)O | 612 | -8.8% (inactive) | 17.9% (inactive) | 108% | -156% (inactive) | 129% | -0.93 | -0.312 | 1.31 | 5.42% (inactive) | -0.466 (inactive) | -4.7e-06 (inactive) | 0.00655 (inactive) | inactive | -6.31% (inactive) | 4.32% (inactive) | 19.5% (inactive) | –
CCCCOc1ccc(C(=O)Nn2cnnc2)cc1 | 491 | -0.8% (inactive) | 14.2% (inactive) | 96.9% | -83.6% (inactive) | 100% | -0.477 | -1.53 | -0.77 | -8.27% (inactive) | -0.32 (inactive) | -2.1e-05 (inactive) | 0.00306 (inactive) | inactive | 0.154% (inactive) | 9.75% (inactive) | 15.4% (inactive) | –
N#CC1(c2ccccc2)CCC(=NO)CC1 (stereo unspecified) | 685 | -0.6% (inactive) | -8% (inactive) | 102% | 8.8% (inactive) | 86.8% | -0.0727 | 1.42 | -0.351 | -13.3% (inactive) | -0.461 (inactive) | -4.5e-05 (inactive) | 0.00512 (inactive) | inactive | -5.88% (inactive) | 10.2% (inactive) | 20.6% (inactive) | 0.00503 (inactive)
CCCCN(CCCC)CCCOC(=O)c1ccc(N)cc1 | 680 | -1.8% (inactive) | 7.7% (inactive) | 97.6% | -60.2% (inactive) | 130% | -0.857 | -0.989 | 0.993 | -4.44% (inactive) | -0.511 (inactive) | -5.7e-05 (inactive) | 0.00529 (inactive) | inactive | 12.6% (inactive) | -12.8% (inactive) | 56.3% (active) | –
NC(=O)c1cc(-c2ccccc2)nc(Oc2ccccc2)n1 | 472 | -18.1% (inactive) | 8.5% (inactive) | 99% | -13.2% (inactive) | 109% | -0.736 | -0.523 | 0.468 | 6.51% (inactive) | -0.53 (inactive) | -8.3e-05 (inactive) | 0.00808 (inactive) | inactive | -1.45% (inactive) | 13.4% (inactive) | 1.65% (inactive) | –
